A short description of assay [1]: APR_HepG2_NuclearSize_24hr: Apredica 24-hour HepG2 Assay for Nuclear Size (AID 2282907). The conditions noted are these: high-content imaging, actives raise or lower the signal. The gist of the method:
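Nuclear size is measured by fluorescence high-content imaging of Hoechst-labelled HepG2 nuclei after 24 hr of treatment (0.39–200 uM, 0.5% DMSO). Cells are fixed in 3.7% formaldehyde before staining, and DMSO serves as the baseline for bidirectional curve fitting.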

A short description of assay [2]: APR_HepG2_CellLoss_24hr: Apredica 24-hour HepG2 Assay for Cell Loss (AID 2282908).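 As to AC50: fit in both directions so a hit may be cell loss or gain.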 The settings on record: high-content imaging. The gist of the method:
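Nuclear count serves as the viability measure: treated cells are fixed, permeabilized and labelled with Hoechst 33342, and six images per well are analysed to identify valid nuclei. Doses span 0.39–200 uM, and activity in either direction is scored against DMSO.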

Assay [3] can be described thus: APR_HepG2_MicrotubuleCSK_24hr: Apredica 24-hour HepG2 Assay for Microtubule CSK Stabilty (AID 2282909). The conditions noted are these: HepG2 microtubule cytoskeleton imaging, actives raise or lower the signal. In a few lines:
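Compounds were applied to HepG2 cells for 24 hours across 0.39–200 uM in duplicate, with final DMSO at 0.5% v/v. Fixed, permeabilized cells were labeled for alpha-tubulin and nuclei, and tubulin fluorescence was quantified by imaging, fitted bidirectionally against DMSO.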

Assay [4] can be described thus: APR_HepG2_MitoticArrest_24hr: Apredica 24-hour HepG2 Assay for Mitotic Arrest (AID 2282910). The settings on record: high-content imaging, actives raise or lower the signal. The gist of the method:
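HepG2, 24 hr dosing, 0.39–200 uM, 0.5% DMSO final. Formaldehyde-fixed, Triton-permeabilised, anti-phospho-histone H3 plus Hoechst. ArrayScan imaging at 20x; bidirectional fit vs DMSO baseline.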

A short description of assay [5]: APR_HepG2_MitoMembPot_24hr: Apredica 24-hour HepG2 Assay for Mitochondrial Membrane Potential (AID 2282911). The settings on record: imaging, actives raise or lower the signal. In a few lines:
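HepG2 human liver cells were exposed 24 hr to compounds at 0.39–200 uM (final DMSO 0.5% v/v) in duplicate. MitoTracker Red CMXRos (250 nM, 30 min) was loaded before formaldehyde fixation; fluorescence was imaged by ArrayScan HCS and fitted bidirectionally versus DMSO.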

A short description of assay [6]: APR_HepG2_MitoMass_24hr: Apredica 24-hour HepG2 Assay for Mitochondrial Mass (AID 2282912). The conditions noted are these: high-content imaging, actives raise or lower the signal. The gist of the method:
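After 24 hr of treatment at 0.39 to 200 uM, HepG2 cells take up 250 nM MitoTracker Red CMXRos for 30 min and are then fixed with 3.7% formaldehyde. Per-well images are quantified, and any change in either direction is scored against solvent.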

A short description of assay [7]: APR_HepG2_p53Act_24hr: Apredica 24-hour HepG2 Assay for p53 Activation (AID 2282913).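 Also: p53 protein immunofluorescence averaged per cell in HepG2 with Hoechst nuclei.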 The conditions noted are these: high-content imaging, actives raise or lower the signal. The gist of the method: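 HepG2 cells exposed 24 hr to compounds at 0.39–200 uM (10 concentrations, duplicate), final DMSO 0.5% v/v. After formaldehyde fixation and Triton permeabilization, p53 was immunolabeled (sheep anti-p53, Cy5 secondary) with Hoechst 33342 nuclear counterstain, then imaged by high-content fluorescence microscopy.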

Assay [8] in a line: APR_HepG2_CellCycleArrest_72hr: Apredica 72-hour HepG2 Assay for Cell Cycle Arrest (AID 2282914). The settings on record: high-content imaging, actives raise or lower the signal. The gist of the method:
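HepG2 cells were exposed to compounds at 0.39–200 uM (0.5% v/v DMSO final, duplicates) for 72 hr, fixed in 3.7% formaldehyde, permeabilized and stained with Hoechst 33342. Nuclear DNA content was quantified by high-content imaging; gain or loss of signal was fitted bidirectionally against DMSO.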

Assay [9] can be described thus: APR_HepG2_CellLoss_72hr: Apredica 72-hour HepG2 Assay for Cell Loss (AID 2282915). The conditions noted are these: high-content imaging. In a few lines:
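HepG2 cells exposed 72 h to compound at 0.39–200 uM (10 concentrations, duplicate) in 0.5% DMSO. Fixed with 3.7% formaldehyde and Hoechst 33342-stained. Imaged at 20x; nuclear count gives cell number, fitted bidirectionally versus DMSO.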

Assay [10] is described as follows: APR_HepG2_P-H2AX_72hr: Apredica 72-hour HepG2 Assay for H2AX Phosphorylation (AID 2282916).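 Also: phospho-histone H2A.x immunostain intensity per cell marking DNA damage.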 The settings on record: imaging, actives raise or lower the signal. The gist of the method: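 Human hepatoma HepG2 cells are dosed across ten concentrations (0.39 to 200 uM, 0.5% v/v DMSO) and incubated 72 hr. Phospho-histone H2A.x is then detected by antibody staining alongside c-Jun and Hoechst, and quantified by automated fluorescence imaging.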

Assay [11] can be described thus: APR_HepG2_MitoMembPot_72hr: Apredica 72-hour HepG2 Assay for Mitochondrial Membrane Potential (AID 2282917). The settings on record: imaging, actives raise or lower the signal. The gist of the method: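 HepG2 cells dosed 72 hr with compound at 0.39–200 uM in duplicate, 0.5% v/v DMSO final. Mitochondria stained with 250 nM MitoTracker Red CMXRos for 30 min before formaldehyde fixation, imaged by high-content fluorescence; bidirectional fit versus DMSO.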

A short description of assay [12]: APR_HepG2_MitoticArrest_72hr: Apredica 72-hour HepG2 Assay for Mitotic Arrest (AID 2282918). The settings on record: high-content imaging, actives raise or lower the signal. In a few lines:
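HepG2 cells were exposed for 72 hr to compound at 0.39–200 uM (10 concentrations, duplicate) in 0.5% v/v DMSO, fixed in 3.7% formaldehyde, immunostained for phospho-histone H3 with Hoechst 33342 and imaged by high-content fluorescence; bidirectional fits versus DMSO.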

A short description of assay [13]: APR_HepG2_MicrotubuleCSK_72hr: Apredica 72-hour HepG2 Assay for Microtubule CSK Stabilty (AID 2282919). The conditions noted are these: HepG2 microtubule cytoskeleton, high-content imaging, actives raise or lower the signal. The gist of the method: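 HepG2, 72 hr cmpd exposure, 0.39–200 uM (10 pts, duplicate), 0.5% DMSO. 3.7% formaldehyde fix, 0.5% Triton perm, anti-alpha-tubulin/Cy5 plus Hoechst. HCS fluorescence intensity; bidirectional fit vs DMSO baseline; taxol as positive control.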

Assay [14] is described as follows: APR_HepG2_P-H2AX_24hr: Apredica 24-hour HepG2 Assay for H2AX Phosphorylation (AID 2282920). The conditions noted are these: high-content imaging, actives raise or lower the signal. In a few lines: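 HepG2 human liver cells were exposed for 24 hr to compounds at 0.39–200 uM in duplicate, with 0.5% v/v DMSO final. Fixed cells were immunostained for phospho-histone H2A.x plus Hoechst 33342, imaged by HCS fluorescence, and fitted bidirectionally against DMSO.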

A short description of assay [15]: APR_HepG2_StressKinase_72hr: Apredica 72-hour HepG2 Assay for Stress Kinase (AID 2282921). The settings on record: HepG2 stress kinase (phospho-c-Jun) imaging, actives raise or lower the signal. In a few lines:
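After a 72 h compound treatment spanning 0.39 to 200 uM, formaldehyde-fixed cells are labelled for phosphorylated c-Jun and nuclei, imaged by automated fluorescence microscopy, and activity is fitted in both directions relative to DMSO controls.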

The nature of assay [16]: APR_HepG2_StressKinase_24hr: Apredica 24-hour HepG2 Assay for Stress Kinase (AID 2282922). The conditions noted are these: HepG2 stress kinase (phospho-c-Jun) imaging, actives raise or lower the signal. In a few lines:
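Read-out: phospho-c-Jun immunofluorescence (Cy3 secondary) quantified by high-content imaging at 20x, nuclei defined by Hoechst 33342. Human HepG2 liver cells dosed 24 hr, 0.39–200 uM, DMSO 0.5% v/v; gain or loss of signal fitted relative to DMSO.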

A short description of assay [17]: APR_HepG2_MitoMass_72hr: Apredica 72-hour HepG2 Assay for Mitochondrial Mass (AID 2282924).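 Also: MitoTracker Red CMXRos stain intensity per cell imaged as mitochondrial mass.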 The conditions noted are these: high-content imaging, actives raise or lower the signal. In a few lines: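 Read-out: MitoTracker Red fluorescence intensity from automated imaging (20x, six fields per well) in human HepG2 liver cells. Dosing ran 72 hr, 0.39–200 uM, 0.5% DMSO; bidirectional curve fitting versus DMSO baseline.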

Assay [18] can be described thus: APR_HepG2_NuclearSize_72hr: Apredica 72-hour HepG2 Assay for Nuclear Size (AID 2282925). The settings on record: high-content imaging, actives raise or lower the signal. In a few lines: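 Read-out: nuclear diameter from Hoechst 33342 images (ArrayScan, 20x, six fields/well), via cell-cycle image analysis. HepG2 were dosed 0.39–200 uM for 72 hr in 0.5% DMSO. Bidirectional fit relative to DMSO.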

The nature of assay [19]: ATG_CRE_CIS: Attagene CIS-FACTORIAL HepG2 Assay for human cAMP Responsive Element (CRE) binding protein 3 (AID 2282926). The conditions noted are these: HepG2 CRE cis-reporter, Attagene multiplexed mRNA; actives raise or lower the signal. In a few lines:
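Capillary electrophoresis of 6-FAM-labelled, HpaI-digested PCR products quantified reporter transcripts. These came from HepG2 transiently transfected with cis-element reporters and exposed to test chemicals for 24 hours, with DMSO defining baseline activity.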

Activity calls are given as the source filed them. The calls were made as follows: active = hit-call score of the fitted dose curve at least 0.9, where 1 is the maximum; inactive = score below 0.9.

For `CCCCOC(=O)[C@@H](C)Oc1ccc(Oc2ccc(C(F)(F)F)cn2)cc1`, the outcome in assay [1], in [2], in [3], in assay [4], in assay [5] and in assay [6] was inactive. For the same compound, the compound was called inactive in [7], in assay [8], in assay [9], in assay [10], in assay [11] and in [12]. The compound was classed as inactive in assay [13], in [14], in assay [15], in assay [16], in assay [17] and in [18]. The result in [19] was inactive.
The term AC50 denotes the concentration at which the activity in the assay is half-maximal. Take `S=C([S-])NCCNC(=S)[S-].[Mn+2]`: the compound was called inactive in assay [1], in assay [2], in assay [3], in assay [4], in [5] and in [6]. Also, the call in [10], in [11], in [12], in assay [14], in assay [15] and in assay [16] was inactive. In addition, the result in assay [18] was inactive. Moreover, the AC50 in [8] is 82.9 µM (active); in assay [9], 11.5 µM (active); in [13], 103 µM (active); in assay [17], 166 µM (active).
As for `O=C(c1ccc(O)cc1O)c1ccc(O)cc1O`, the compound was classed as inactive in assay [1], in assay [2], in assay [3], in [4], in assay [6] and in [7]. Also, the result in assay [8], in assay [9], in [10], in [11], in assay [12] and in assay [13] was inactive. For the same compound, the result in assay [14], in [15], in [16], in assay [18] and in assay [19] was inactive. The values for the AC50 in assay [5] and in assay [17] were 2.29 µM (active) and 4.43 µM (active), respectively.
For `COC(=O)c1ccccc1S(=O)(=O)NC(=O)Nc1nc(OC(F)F)cc(OC(F)F)n1`, the compound was classed as inactive in [1], in assay [2], in [3], in assay [4], in assay [5] and in [6]. Besides, the compound was called inactive in assay [7], in [8], in assay [9], in assay [10], in assay [11] and in assay [12]. Besides, the call in assay [13], in assay [14], in assay [15], in assay [16], in [17] and in assay [18] was inactive. Moreover, in assay [19], the outcome was inactive.
As to `C[C@]12C[C@H](O)[C@H]3[C@@H](CCC4=CC(=O)CC[C@@]43C)[C@@H]1CC[C@@H]2C(=O)CO`, the AC50 is 109 µM (active) in [1]; 65.3 µM (active) in assay [2]; 82.9 µM (active) in assay [5]; 86.2 µM (active) in assay [7]; 32.9 µM (active) in assay [9]; 34.5 µM (active) in assay [10]. Also, the AC50 was 120 µM (active) in assay [11], 86.1 µM (active) in assay [12], 96.6 µM (active) in [14] and 148 µM (active) in [17]. Also, the compound was classed as inactive in assay [3], in assay [4], in assay [6], in assay [8], in assay [13] and in assay [15]. The call in [16] and in [18] was inactive.
In the case of `COC(=O)c1ccc(I)cc1S(=O)(=O)NC(=O)Nc1nc(C)nc(OC)n1`, the compound was classed as inactive in assay [1], in assay [2], in assay [3], in [4], in assay [5] and in [6]. For the same compound, the compound was classed as inactive in assay [7], in assay [8], in [9], in assay [10], in assay [11] and in assay [12]. The result in assay [13], in assay [14], in assay [15], in [16], in [17] and in assay [18] was inactive. In assay [19], the result was inactive.
In the case of `CCCCCOC(=O)COc1cc(N2C(=O)C3=C(CCCC3)C2=O)c(F)cc1Cl`, the outcome in assay [1], in assay [2], in [3], in assay [4], in [5] and in assay [6] was inactive. In addition, the call in assay [8], in assay [10], in assay [11], in assay [12], in [13] and in assay [15] was inactive. In addition, the result in [16], in assay [17] and in assay [18] was inactive. Further, the AC50 was 105 µM (active) in assay [9] and 119 µM (active) in [14].

(Values after PubChem BioAssay (EPA / NIEHS).)
